From the supplement of paper PMC10849652 come the findings set out here.

Of roughly 8,800 targets only a part is listed; those with a hit were picked by preference. About 0.5% of all pairs of compound and target were hits. Unmarked numbers belong to inactive results.

Chain of UniProt Q96LJ8 (Q96LJ8 whole entry, looked up): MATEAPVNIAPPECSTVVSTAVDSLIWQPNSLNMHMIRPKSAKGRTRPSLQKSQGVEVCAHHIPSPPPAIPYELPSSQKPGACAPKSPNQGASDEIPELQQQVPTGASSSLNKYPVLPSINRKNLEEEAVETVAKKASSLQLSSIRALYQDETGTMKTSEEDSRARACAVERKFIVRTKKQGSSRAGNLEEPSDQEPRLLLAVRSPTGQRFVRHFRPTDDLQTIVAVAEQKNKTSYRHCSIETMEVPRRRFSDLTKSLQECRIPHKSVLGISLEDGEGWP
Chain of UniProt Q8TD43 (Q8TD43 whole entry, looked up): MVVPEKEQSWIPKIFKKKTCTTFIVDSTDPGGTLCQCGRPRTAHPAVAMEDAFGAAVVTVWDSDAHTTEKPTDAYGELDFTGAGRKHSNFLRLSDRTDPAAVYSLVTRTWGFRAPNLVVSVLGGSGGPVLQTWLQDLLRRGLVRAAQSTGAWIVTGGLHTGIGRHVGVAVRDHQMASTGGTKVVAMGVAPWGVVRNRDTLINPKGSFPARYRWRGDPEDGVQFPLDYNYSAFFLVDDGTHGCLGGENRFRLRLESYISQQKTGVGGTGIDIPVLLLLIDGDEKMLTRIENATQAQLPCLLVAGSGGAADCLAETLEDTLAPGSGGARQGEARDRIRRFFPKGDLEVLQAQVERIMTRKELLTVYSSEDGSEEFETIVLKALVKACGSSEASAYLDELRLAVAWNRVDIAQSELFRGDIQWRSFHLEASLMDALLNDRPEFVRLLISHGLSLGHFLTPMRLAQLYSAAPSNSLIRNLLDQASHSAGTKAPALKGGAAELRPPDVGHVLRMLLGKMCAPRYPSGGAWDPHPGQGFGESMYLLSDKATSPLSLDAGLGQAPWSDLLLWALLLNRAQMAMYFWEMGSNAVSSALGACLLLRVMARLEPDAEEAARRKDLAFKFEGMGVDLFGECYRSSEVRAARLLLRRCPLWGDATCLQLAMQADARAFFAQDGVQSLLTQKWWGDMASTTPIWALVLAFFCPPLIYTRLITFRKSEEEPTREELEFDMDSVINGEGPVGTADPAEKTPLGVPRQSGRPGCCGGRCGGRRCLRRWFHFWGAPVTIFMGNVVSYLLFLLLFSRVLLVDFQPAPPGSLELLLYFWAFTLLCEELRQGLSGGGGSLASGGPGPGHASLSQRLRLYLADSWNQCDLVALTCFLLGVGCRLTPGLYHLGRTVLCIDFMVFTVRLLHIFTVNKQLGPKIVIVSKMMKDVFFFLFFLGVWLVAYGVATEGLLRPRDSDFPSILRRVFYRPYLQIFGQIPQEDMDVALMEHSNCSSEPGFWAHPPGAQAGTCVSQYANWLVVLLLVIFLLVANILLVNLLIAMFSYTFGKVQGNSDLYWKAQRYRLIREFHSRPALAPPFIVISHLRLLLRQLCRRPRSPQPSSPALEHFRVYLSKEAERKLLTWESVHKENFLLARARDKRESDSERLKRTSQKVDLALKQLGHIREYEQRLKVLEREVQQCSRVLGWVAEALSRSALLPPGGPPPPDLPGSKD
Chain of UniProt Q8NDZ6 (Q8NDZ6 whole entry, looked up): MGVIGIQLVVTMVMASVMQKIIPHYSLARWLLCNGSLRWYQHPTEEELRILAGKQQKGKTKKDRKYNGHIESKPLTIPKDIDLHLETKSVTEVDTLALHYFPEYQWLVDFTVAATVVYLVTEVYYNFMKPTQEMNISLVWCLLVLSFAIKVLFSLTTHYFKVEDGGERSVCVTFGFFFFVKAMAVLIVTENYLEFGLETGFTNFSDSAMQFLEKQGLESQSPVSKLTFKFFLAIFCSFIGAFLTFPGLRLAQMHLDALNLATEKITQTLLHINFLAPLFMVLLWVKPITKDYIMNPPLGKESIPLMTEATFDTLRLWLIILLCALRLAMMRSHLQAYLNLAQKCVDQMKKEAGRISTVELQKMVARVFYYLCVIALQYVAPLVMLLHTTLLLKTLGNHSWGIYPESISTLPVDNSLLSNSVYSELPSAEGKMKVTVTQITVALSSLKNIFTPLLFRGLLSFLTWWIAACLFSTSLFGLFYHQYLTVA
Chain of UniProt Q9BZL1 (Q9BZL1 whole entry, looked up): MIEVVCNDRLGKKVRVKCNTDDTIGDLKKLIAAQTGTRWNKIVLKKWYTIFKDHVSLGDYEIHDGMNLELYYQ
Chain of UniProt P21580 (P21580 whole entry, looked up): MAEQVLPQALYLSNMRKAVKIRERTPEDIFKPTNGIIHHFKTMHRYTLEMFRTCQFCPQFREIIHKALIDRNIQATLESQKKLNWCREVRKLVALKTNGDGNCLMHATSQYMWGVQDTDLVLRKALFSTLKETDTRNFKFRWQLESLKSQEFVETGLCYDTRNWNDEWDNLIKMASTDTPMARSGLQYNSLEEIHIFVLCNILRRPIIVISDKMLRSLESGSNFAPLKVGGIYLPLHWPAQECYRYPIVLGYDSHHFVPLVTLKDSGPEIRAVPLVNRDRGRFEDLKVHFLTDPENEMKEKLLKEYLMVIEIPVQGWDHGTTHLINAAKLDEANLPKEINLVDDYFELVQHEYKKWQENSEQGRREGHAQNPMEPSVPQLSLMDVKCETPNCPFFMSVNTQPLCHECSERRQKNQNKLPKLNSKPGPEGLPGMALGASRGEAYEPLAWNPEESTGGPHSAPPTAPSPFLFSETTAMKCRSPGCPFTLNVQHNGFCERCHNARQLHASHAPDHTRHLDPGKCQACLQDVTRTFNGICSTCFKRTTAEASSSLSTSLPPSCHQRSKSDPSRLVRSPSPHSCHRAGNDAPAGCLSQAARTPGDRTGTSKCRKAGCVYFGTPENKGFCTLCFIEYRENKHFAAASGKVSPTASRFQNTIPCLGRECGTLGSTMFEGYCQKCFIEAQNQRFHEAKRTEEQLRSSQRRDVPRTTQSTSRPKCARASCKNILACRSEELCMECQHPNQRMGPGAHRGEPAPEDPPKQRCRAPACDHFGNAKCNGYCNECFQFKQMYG
Chain of UniProt P04350 (P04350 whole entry, looked up): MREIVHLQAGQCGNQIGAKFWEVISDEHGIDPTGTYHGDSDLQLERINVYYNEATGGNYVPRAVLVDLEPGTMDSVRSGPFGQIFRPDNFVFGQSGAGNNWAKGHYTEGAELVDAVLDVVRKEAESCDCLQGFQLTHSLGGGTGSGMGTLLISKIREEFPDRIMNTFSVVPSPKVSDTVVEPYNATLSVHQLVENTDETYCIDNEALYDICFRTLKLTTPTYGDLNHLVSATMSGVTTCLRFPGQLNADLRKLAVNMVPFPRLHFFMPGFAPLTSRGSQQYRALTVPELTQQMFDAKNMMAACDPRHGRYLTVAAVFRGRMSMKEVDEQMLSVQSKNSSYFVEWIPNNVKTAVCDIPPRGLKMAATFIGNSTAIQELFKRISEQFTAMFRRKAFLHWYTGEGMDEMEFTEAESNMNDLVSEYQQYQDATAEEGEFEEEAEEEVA
Chain of UniProt Q01664 (Q01664 whole entry, looked up): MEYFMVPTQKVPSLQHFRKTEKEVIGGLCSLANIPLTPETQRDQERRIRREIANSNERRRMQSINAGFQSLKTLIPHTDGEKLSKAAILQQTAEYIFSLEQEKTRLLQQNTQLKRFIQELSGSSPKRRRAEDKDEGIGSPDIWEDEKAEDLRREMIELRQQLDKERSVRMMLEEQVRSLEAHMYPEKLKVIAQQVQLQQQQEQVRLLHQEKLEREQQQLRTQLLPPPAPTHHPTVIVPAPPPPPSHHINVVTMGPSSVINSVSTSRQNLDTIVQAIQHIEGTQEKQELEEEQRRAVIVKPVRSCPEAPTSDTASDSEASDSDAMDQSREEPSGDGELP
Chain of UniProt Q96RT8 (Q96RT8 whole entry, looked up): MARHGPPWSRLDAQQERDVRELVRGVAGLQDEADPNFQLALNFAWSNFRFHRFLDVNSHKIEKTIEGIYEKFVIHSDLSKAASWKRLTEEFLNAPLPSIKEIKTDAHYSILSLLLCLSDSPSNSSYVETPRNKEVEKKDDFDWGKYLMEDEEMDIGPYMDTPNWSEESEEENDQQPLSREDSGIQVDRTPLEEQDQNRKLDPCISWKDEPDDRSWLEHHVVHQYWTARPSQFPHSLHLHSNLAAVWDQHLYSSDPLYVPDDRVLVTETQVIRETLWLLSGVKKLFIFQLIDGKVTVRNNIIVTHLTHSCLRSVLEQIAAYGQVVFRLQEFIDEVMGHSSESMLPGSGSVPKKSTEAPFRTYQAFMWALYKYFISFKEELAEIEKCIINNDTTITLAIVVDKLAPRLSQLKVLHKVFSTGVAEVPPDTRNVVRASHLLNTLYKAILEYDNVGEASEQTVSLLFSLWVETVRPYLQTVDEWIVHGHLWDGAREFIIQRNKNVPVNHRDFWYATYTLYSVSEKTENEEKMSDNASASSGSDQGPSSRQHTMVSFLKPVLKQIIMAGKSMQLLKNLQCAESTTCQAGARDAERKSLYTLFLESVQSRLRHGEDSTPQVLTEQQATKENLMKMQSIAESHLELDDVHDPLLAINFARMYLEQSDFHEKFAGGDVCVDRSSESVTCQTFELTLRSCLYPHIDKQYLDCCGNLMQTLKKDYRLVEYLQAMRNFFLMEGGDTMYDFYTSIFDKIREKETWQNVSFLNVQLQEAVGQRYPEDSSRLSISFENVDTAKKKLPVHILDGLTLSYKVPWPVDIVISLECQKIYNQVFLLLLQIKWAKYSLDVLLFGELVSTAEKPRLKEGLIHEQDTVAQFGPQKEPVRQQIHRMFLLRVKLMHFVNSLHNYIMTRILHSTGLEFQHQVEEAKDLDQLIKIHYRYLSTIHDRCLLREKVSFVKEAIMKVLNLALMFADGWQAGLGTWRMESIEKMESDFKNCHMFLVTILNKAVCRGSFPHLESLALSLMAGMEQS
Chain of UniProt Q53S58 (Q53S58 whole entry, looked up): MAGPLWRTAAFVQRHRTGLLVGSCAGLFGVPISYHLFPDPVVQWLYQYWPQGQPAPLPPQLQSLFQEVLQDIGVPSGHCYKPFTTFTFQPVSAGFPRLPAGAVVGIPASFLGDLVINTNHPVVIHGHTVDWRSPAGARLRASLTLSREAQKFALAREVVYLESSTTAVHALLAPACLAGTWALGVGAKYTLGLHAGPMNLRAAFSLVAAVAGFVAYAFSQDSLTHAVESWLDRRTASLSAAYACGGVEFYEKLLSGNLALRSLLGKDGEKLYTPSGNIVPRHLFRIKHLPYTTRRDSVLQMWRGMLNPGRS

Compound in one assay: Cc1cc(Nc2cc(N3CCN(C)CC3)nc(Sc3ccc(NC(=O)C4CC4)cc3)n2)n[nH]1 [tozasertib]
As to the kind of experiment: log2 fold change, soluble protein after heating vs DMSO (PISA); higher = thermal stabilisation; K562 lysate, 10 uM; active = over 0.2 and 3.5 SD of the protein, either way, in both replicates (recomputed). In short, it runs like this:
(§1)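 Following dounce homogenisation of K562 pellets in PBS pH 7.4 with 1 mM MgCl2, crude extract at 1 mg/mL protein was incubated for 30 min with 10 μM compound. Aliquots were then heated for 3 min over 48°C-58°C and pooled, NP-40 was added to 0.5% at 4°C, and soluble protein was recovered as the supernatant at 21,000xg for 90 min. Channel-sum-equalised TMTpro 16plex LC-MS/MS quantified this protein. Each value, from duplicates, is a log-two fold change in thermal stability relative to solvent controls.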
For the target TPM1 isoform 4 (UniProt P09493), the log2 fold change is 0.013.

Turning to TBC1D20 isoform 3 (UniProt Q96BZ9), the log2 fold change was -0.017.

In the case of UBL5 (UniProt Q9BZL1), the log2 fold change was 0.138.

On to TUBAL3 (UniProt A6NHL2), for which the log2 fold change is 0.09.

As for TUBB4A (UniProt M0QYM7), the log2 fold change is 0.138.

For TMEM177 (UniProt Q53S58), the log2 fold change is -0.016.

Consider TLE3 isoform 5 (UniProt Q04726), for which the log2 fold change was -0.089.

Compound in another assay: Cc1ccc(-n2nc(C(C)(C)C)cc2NC(=O)Nc2ccc(OCCN3CCOCC3)c3ccccc23)cc1 [doramapimod]
Described as above. In short, it runs like this:
as §1
As for TMEM132A isoform 2 (UniProt Q24JP5), the log2 fold change is -0.163.

With UBIAD1 (UniProt Q9Y5Z9), the log2 fold change was -0.014.

Take TMEM161B (UniProt Q8NDZ6): the log2 fold change was -0.03.

For the target TK1 (UniProt K7ERV3), the log2 fold change is 0.041.

TUBB4A (UniProt P04350): the log2 fold change was -0.025.

Consider TUBGCP5 (UniProt Q96RT8), for which the log2 fold change is 0.044.

As to UBXN10 (UniProt Q96LJ8), the log2 fold change was -0.003.

For the target UCHL5 (UniProt Q5LJA9), the log2 fold change is 0.067.

On to TNFAIP3 (UniProt P21580), for which the log2 fold change is 0.084.

As to TUBB6 (UniProt K7ES63), the log2 fold change was 0.2.

TRPM4 (UniProt Q8TD43): the log2 fold change is -0.111.

As for TFAP4 (UniProt Q01664), the log2 fold change is 0.017.

Regarding TMEM164 (UniProt Q5U3C3), the log2 fold change was -0.173.

On to TTLL12 (UniProt V9GY16), for which the log2 fold change is -0.029.

With TPM3 isoform 3 (UniProt P06753), the log2 fold change was 0.027.

TXNIP (UniProt Q9H3M7): the log2 fold change is 0.019.

Take TMSB4X (UniProt P62328): the log2 fold change was -0.24.

For TNKS (UniProt O95271), the log2 fold change was -0.013.

As to TJP1 (UniProt G3V1L9), the log2 fold change is -0.209.

Turning to TMEM167B (UniProt Q9NRX6), the log2 fold change is -0.083.

For TFPI (UniProt P10646), the log2 fold change is 0.082.

On to TPM1 isoform 4 (UniProt P09493), for which the log2 fold change was 0.012.

For TBC1D20 isoform 3 (UniProt Q96BZ9), the log2 fold change was -0.095.

With UBL5 (UniProt Q9BZL1), the log2 fold change was 0.013.

For the target TUBB4A (UniProt M0QYM7), the log2 fold change is 0.116.

As for TMEM177 (UniProt Q53S58), the log2 fold change was -0.056.

As to TLE3 isoform 5 (UniProt Q04726), the log2 fold change is -0.061.

Compound in the next assay: Cc1ccc(NC(=O)c2ccc(CN3CC[C@H](N(C)C)C3)c(C(F)(F)F)c2)cc1Nc1nccc(-c2cncnc2)n1 [bafetinib]
Described as above. The method, boiled down: as §1
Regarding TMEM161B (UniProt Q8NDZ6), the log2 fold change is 0.007.

Turning to TK1 (UniProt K7ERV3), the log2 fold change was -0.181.

Regarding TUBB4A (UniProt P04350), the log2 fold change is -0.026.

Consider TM2D3 (UniProt Q9BRN9), for which the log2 fold change was 0.048.

On to TUBGCP5 (UniProt Q96RT8), for which the log2 fold change is -0.121.

In the case of UBXN10 (UniProt Q96LJ8), the log2 fold change was -0.081.

For the target UBXN2B (UniProt Q14CS0), the log2 fold change was 0.003.

Consider UCHL5 (UniProt Q5LJA9), for which the log2 fold change is -0.07.

Consider TNFAIP3 (UniProt P21580), for which the log2 fold change was -0.02.

As to TUBB6 (UniProt K7ES63), the log2 fold change was -0.278.

On to TRPM4 (UniProt Q8TD43), for which the log2 fold change was -0.02.

Take TFAP4 (UniProt Q01664): the log2 fold change was -0.214.

Take TMEM164 (UniProt Q5U3C3): the log2 fold change is -0.05.

Take TTLL12 (UniProt V9GY16): the log2 fold change was -0.187.

On to TXNIP (UniProt Q9H3M7), for which the log2 fold change is -0.042.

For the target TMSB4X (UniProt P62328), the log2 fold change was -0.546.

As to TJP1 (UniProt G3V1L9), the log2 fold change was -0.047.

As for TPD52L2 isoform 3 (UniProt O43399), the log2 fold change was -0.102.

As to TMEM167B (UniProt Q9NRX6), the log2 fold change is -0.075.

Consider TFPI (UniProt P10646), for which the log2 fold change was 0.149.

With TPM1 isoform 4 (UniProt P09493), the log2 fold change is 0.011.

As for TBC1D20 isoform 3 (UniProt Q96BZ9), the log2 fold change was -0.303.

UBL5 (UniProt Q9BZL1): the log2 fold change was -0.034.

On to TUBAL3 (UniProt A6NHL2), for which the log2 fold change was -0.232.

As for TUBB4A (UniProt M0QYM7), the log2 fold change is -0.516.

For the target TMEM177 (UniProt Q53S58), the log2 fold change is -0.059.

Take TLE3 isoform 5 (UniProt Q04726): the log2 fold change is 0.084.

Compound in another assay: Cc1cccc(CC(=O)N2CCc3c2ccc(-c2cn(C)c4ncnc(N)c24)c3F)n1
Described as above. The method, boiled down: as §1
With TMEM132A isoform 2 (UniProt Q24JP5), the log2 fold change was 0.002.

Consider UBIAD1 (UniProt Q9Y5Z9), for which the log2 fold change is 0.016.

On to TMEM161B (UniProt Q8NDZ6), for which the log2 fold change is 0.077.

Turning to TK1 (UniProt K7ERV3), the log2 fold change is 0.01.

For U2AF1L5 (UniProt P0DN76), the log2 fold change was 0.342.

As to TUBB4A (UniProt P04350), the log2 fold change was -0.01.

For the target TM2D3 (UniProt Q9BRN9), the log2 fold change is 0.348.

With TUBGCP5 (UniProt Q96RT8), the log2 fold change was 0.101.

For the target UBXN10 (UniProt Q96LJ8), the log2 fold change is -0.065.

For the target UBXN2B (UniProt Q14CS0), the log2 fold change was -0.005.

Turning to UCHL5 (UniProt Q5LJA9), the log2 fold change is -0.156.

TNFAIP3 (UniProt P21580): the log2 fold change was -0.023.

For the target TUBB6 (UniProt K7ES63), the log2 fold change was 0.253.

For TRPM4 (UniProt Q8TD43), the log2 fold change is 0.25.

As for TFAP4 (UniProt Q01664), the log2 fold change was -0.217.

In the case of TMEM164 (UniProt Q5U3C3), the log2 fold change is 0.512.

In the case of TTLL12 (UniProt V9GY16), the log2 fold change is 0.263.

For TPM3 isoform 3 (UniProt P06753), the log2 fold change was 0.202.

Turning to TXNIP (UniProt Q9H3M7), the log2 fold change was -0.037.

Take TMSB4X (UniProt P62328): the log2 fold change is -0.166.

As to TNKS (UniProt O95271), the log2 fold change is 0.107.

Turning to TJP1 (UniProt G3V1L9), the log2 fold change was 0.059.

Regarding TPD52L2 isoform 3 (UniProt O43399), the log2 fold change is -0.124.

Consider TSPAN3 (UniProt O60637), for which the log2 fold change was -0.342.

Turning to TMEM167B (UniProt Q9NRX6), the log2 fold change was 0.128.

On to TFPI (UniProt P10646), for which the log2 fold change was -0.301.

Regarding TPM1 isoform 4 (UniProt P09493), the log2 fold change is -0.142.

Regarding TBC1D20 isoform 3 (UniProt Q96BZ9), the log2 fold change is 0.025.

In the case of UBL5 (UniProt Q9BZL1), the log2 fold change was 0.104.

Turning to TUBAL3 (UniProt A6NHL2), the log2 fold change was 0.567 (active).

TUBB4A (UniProt M0QYM7): the log2 fold change was 0.42.

In the case of TMEM177 (UniProt Q53S58), the log2 fold change was -0.013.

As for TLE3 isoform 5 (UniProt Q04726), the log2 fold change is 0.084.
